PostGolgi yeast = growth inhibition of a yeast mutant, post-Golgi transport screen; post-Golgi transport phenotypic cell assay; inhibition, % at 10 µM; AID 739; 0.9% of 98,000 active;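 note: yeast cells grown in 1536-well plates; yeast grown about 18 h at 30C before absorbance read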
S1P2 antag = antagonists of human S1P2 receptor; cell-based S1P2 antagonist assay, inhibition at 5 uM; inhibition, % at 5 µM; 0.21% of 97,000 active; AID 736; O95136; in the data active = inhibition above about 45%;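 note: CRE beta-lactamase reporter cells expressing human S1P2 stimulated with S1P; 0% = agonist at EC80 alone and 100% = agonist plus reference antagonist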
S1P2 ag = activates the human S1P2 receptor. S1P2-expressing cell line, agonist reporter read-out. 0.46% of 97,000 active. O95136. activation, % at 4.5 µM. AID 729; in the data active = activation above about 16%;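 note: 0% = vehicle low control and 100% = maximal reference agonist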
GALR2 antag = antagonists of human galanin receptor 2 (GALR2); O43603; GALR2-expressing cells, antagonist mode; inhibition, % at 4 µM; 0.39% of 140,000 active; in the data active = inhibition above about 27%;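 note: cells stimulated with galanin 1-16 at roughly its EC80; 0% = agonist challenge control and 100% = basal control without agonist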
Target sequence (O43603 whole entry, looked up): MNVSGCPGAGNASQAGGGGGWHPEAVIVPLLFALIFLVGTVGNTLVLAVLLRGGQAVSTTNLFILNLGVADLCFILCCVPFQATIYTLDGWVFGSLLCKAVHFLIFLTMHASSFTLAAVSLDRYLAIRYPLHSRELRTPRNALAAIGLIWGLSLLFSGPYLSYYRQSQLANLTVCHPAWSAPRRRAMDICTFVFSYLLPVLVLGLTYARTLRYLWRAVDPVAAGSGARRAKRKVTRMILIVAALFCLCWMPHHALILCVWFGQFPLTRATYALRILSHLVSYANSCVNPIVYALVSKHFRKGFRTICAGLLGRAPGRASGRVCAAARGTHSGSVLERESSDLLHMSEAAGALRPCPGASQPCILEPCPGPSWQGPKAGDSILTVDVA
GALR2 ag = activates the human galanin receptor 2. AID 803. O43603. 0.48% of 140,000 active. GALR2-expressing cells, agonist activation read-out. activation, % (test concentration not listed); in the data active = activation above about 5%, passing the limit was not always enough;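 note: 0% = vehicle buffer wells and 100% = reference agonist at full effect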
PostGolgi ctrl = inhibits growth of the yeast control strain; efflux-deficient yeast background strain, growth absorbance A615, 16 h; inhibition, % at 10 µM; 5% of 98,000 active
Active calls of the source: *. Only a selection was taken, and hits are over-represented in it overall. Cut-off read from the data, not from the text of the source, unless noted: active = inhibition above about 30%; inactive = the rest.

Results for Cc1cc(N2CCN(C(=O)c3ccco3)CC2)n2nc(C)c(-c3ccccc3)c2n1 ?
PostGolgi yeast: 31*; S1P2 antag: -12; S1P2 ag: -6; GALR2 antag: 6; GALR2 ag: -2; PostGolgi ctrl: 98*

What do the screens show for `CCN(CC)CCOC(=O)C1(c2ccc(OC)c(OC)c2)CCCC1`?
PostGolgi yeast: -1; S1P2 antag: -18; S1P2 ag: 1; GALR2 antag: 0; GALR2 ag: -1; PostGolgi ctrl: 50*

How did N=c1c2c(-c3ccccc3)c(-c3ccccc3)oc2ncn1CCN1CCOCC1 do in these assays?
PostGolgi yeast: 1; S1P2 antag: 2; S1P2 ag: -4; GALR2 antag: -20; GALR2 ag: 2; PostGolgi ctrl: 72*

How did CCCCC(=O)Nc1ccc(NC(=S)NC(=O)c2cccs2)cc1OC do in these assays?
GALR2 antag: -7; GALR2 ag: -1

How did Cc1ccc(-c2cc3nc(C)cc(NCc4ccco4)n3n2)cc1 do in these assays?
PostGolgi yeast: 8; S1P2 antag: 14; S1P2 ag: 1; GALR2 antag: -4; GALR2 ag: 0; PostGolgi ctrl: 33*

What do the screens show for `Nc1nonc1-c1nc2ccccc2n1Cc1ccccc1`?
PostGolgi yeast: -8; S1P2 antag: -21; S1P2 ag: -3; GALR2 antag: 2; GALR2 ag: -1; PostGolgi ctrl: 42*

How did COC(=O)c1c(NC(=O)c2ccc(Br)s2)sc2c1CCC2 do in these assays?
PostGolgi yeast: 5; S1P2 antag: -7; S1P2 ag: -10; GALR2 antag: 2; GALR2 ag: -2; PostGolgi ctrl: 15

What do the screens show for `CC(C)(C(=O)c1ccccc1)/[N+]([O-])=C/c1ccccc1F`?
S1P2 antag: 9; S1P2 ag: 1; GALR2 antag: 11; GALR2 ag: -2

What do the screens show for `COC(=O)Nc1ccc(S(=O)(=O)N2CCN(C)CC2)cc1`?
PostGolgi yeast: 4; S1P2 antag: 19; S1P2 ag: 1; GALR2 antag: 3; GALR2 ag: -1; PostGolgi ctrl: -1

What do the screens show for `COC(=O)C1C(O)=C(C=NCC(C)N=CC2=C(O)C(C(=O)OC)C(C)(C)CC2=O)C(=O)CC1(C)C` (configuration not stated)?
PostGolgi yeast: 11; S1P2 antag: 9; S1P2 ag: -8; GALR2 antag: 6; GALR2 ag: 0; PostGolgi ctrl: 4

How did COc1ccc(Cc2nc(C(=O)NCc3ccccc3OC)cs2)cc1 do in these assays?
PostGolgi yeast: 1; S1P2 antag: 1; S1P2 ag: -4; GALR2 antag: 3; GALR2 ag: -1; PostGolgi ctrl: 35*

How did CN(C)c1ccnc(-n2cccc2/C=N/OCc2ccc(F)cc2Cl)c1C#N do in these assays?
PostGolgi yeast: -8; S1P2 antag: 4; S1P2 ag: 0; GALR2 antag: -11; GALR2 ag: -2; PostGolgi ctrl: 34*

How did CCOc1cc(N2CCOCC2)c(OCC)cc1NC(=O)Cc1cccc(OC)c1 do in these assays?
PostGolgi yeast: -2; S1P2 antag: 1; S1P2 ag: -6; GALR2 antag: 8; GALR2 ag: -2; PostGolgi ctrl: 3

What do the screens show for `N#CC(C#N)=c1ccc2c(c1)N1C3=C(CCCC3)CC3CCCCC31N=2` (configuration not stated)?
PostGolgi yeast: 44*; S1P2 antag: 19; S1P2 ag: -13; GALR2 antag: -7; GALR2 ag: 0; PostGolgi ctrl: 50*

What do the screens show for `Cc1ccc(C23CC4CC(CC(NC(=O)NC(C)(C)CO)(C4)C2)C3)cc1`?
PostGolgi yeast: -2; S1P2 antag: -18; S1P2 ag: 2; GALR2 antag: -6; GALR2 ag: -2; PostGolgi ctrl: 38*

Results for Cc1cc(C)c(NC(=O)C(C)c2cccc(C(=O)c3ccccc3)c2)c(C)c1 (configuration not stated) ?
PostGolgi yeast: 14; S1P2 antag: 6; S1P2 ag: -7; GALR2 antag: -5; GALR2 ag: -1; PostGolgi ctrl: 5

How did Fc1ccc(OCc2nnc(SCCN3CCOCC3)o2)cc1 do in these assays?
S1P2 antag: -2; S1P2 ag: -2; GALR2 antag: 11; GALR2 ag: -3

Results for O=S(=O)(c1ccccc1)c1nc(-c2ccco2)oc1N1CCCCCC1 ?
PostGolgi yeast: -8; S1P2 antag: -22; S1P2 ag: -2; GALR2 antag: -4; GALR2 ag: -2; PostGolgi ctrl: 42*

Results for Brc1cccc(-c2n[nH]c(-c3ccccc3)n2)c1 ?
PostGolgi yeast: 11; S1P2 antag: -9; S1P2 ag: -8; GALR2 antag: 16; GALR2 ag: 0; PostGolgi ctrl: 43*

What do the screens show for `Cc1cc(C)c(S(=O)(=O)c2ccccc2)c(OC(=O)c2c(Cl)cccc2Cl)n1`?
PostGolgi yeast: 49*; S1P2 antag: -13; S1P2 ag: -1; GALR2 antag: 1; GALR2 ag: -3; PostGolgi ctrl: 24

How did CCOC(=O)N1CCC(N(C(=O)Nc2ccc(CC)cc2)C(C)CC)CC1 (configuration not stated) do in these assays?
PostGolgi yeast: 0; S1P2 antag: -3; S1P2 ag: -4; GALR2 antag: -7; GALR2 ag: -2; PostGolgi ctrl: 30*

How did Cc1ccc(S(=O)(=O)NCCCCCC(=O)Nc2cccc(C)c2)cc1 do in these assays?
GALR2 antag: 3; GALR2 ag: -1

What do the screens show for `Cc1ccc(OCC(=O)Nc2ccc(F)cc2)cc1C`?
S1P2 antag: 10; S1P2 ag: -6; GALR2 antag: 5; GALR2 ag: -2

How did Cc1cc(C)c2c(n1)sc1c(=O)n(Cc3ccccc3Cl)nnc12 do in these assays?
PostGolgi yeast: 4; S1P2 antag: 11; S1P2 ag: -3; GALR2 antag: -13; GALR2 ag: -1; PostGolgi ctrl: 40*

How did CCn1c(=NC(=O)CN2C(=O)CCC2=O)sc2c(OC)ccc(OC)c21 do in these assays?
PostGolgi yeast: -3; S1P2 antag: -18; S1P2 ag: 1; GALR2 antag: -6; GALR2 ag: 0; PostGolgi ctrl: 16

Results for COc1cc2c(cc1OC)C(CC#N)=NC(C)(C)C2 ?
PostGolgi yeast: 7; S1P2 antag: -46; S1P2 ag: 18*; GALR2 antag: -3; GALR2 ag: -2; PostGolgi ctrl: 11

Results for Cc1c(NC(=O)OC(C)C)sc(=S)n1C ?
S1P2 antag: -4; S1P2 ag: -4; GALR2 antag: 6; GALR2 ag: -2

What do the screens show for `Cc1nn(-c2ccccc2)c2c1C(=O)N(c1ccccc1)C(=O)C(C)(C)C2`?
PostGolgi yeast: 4; S1P2 antag: -3; S1P2 ag: -1; GALR2 antag: 7; GALR2 ag: -2; PostGolgi ctrl: 35*

How did CCOc1cc2c3c(c1)C1(Nc4ccccc4S1)C(=O)N3C(C)(C)CC2C (configuration not stated) do in these assays?
PostGolgi yeast: -5; S1P2 antag: -16; S1P2 ag: 0; GALR2 antag: -16; GALR2 ag: -2; PostGolgi ctrl: 37*

How did CCOC(=O)c1c(-c2ccc(Cl)cc2)c(C#N)c(=O)n(N)c1N do in these assays?
PostGolgi yeast: 18; S1P2 antag: -13; S1P2 ag: -7; GALR2 antag: -8; GALR2 ag: -1; PostGolgi ctrl: -3

What do the screens show for `Cc1ccccc1Nc1nc2ccccc2s1`?
GALR2 antag: 9; GALR2 ag: -1
